This is a sample that favours compounds with a hit; in the whole collection about 9.3% have one here.
Rab9 promoter act: Rab9 promoter activation | 2.8% of 320,000 active | Huh7 Rab9 promoter-luciferase reporter, luminescence, 24 h | Potency, µM (doses to about 9.22 µM), without a hit: at the top dose activation, negative = inhibition, actives largely listed as activators; note: % of control where 0% means no effect; nearly all actives have a fitted effect of over 60% in size
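Luciferase signal after 10 min detection reagent at ambient indicates Rab9 promoter upregulation; stably transfected Huh7 cells were treated 24 h with compound in DMSO at 37 °C, 5% CO2.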
ELG1 genotox: induces genotoxicity in HEK293T cells with luciferase-tagged ELG1 | HEK293T ELG1-luciferase reporter, luminescence, 16 h | 1.3% of 330,000 active | Potency, µM (highest dose often 46 µM), for inactives: at the top dose activity change, positive = activation, actives largely listed as activators; note: % of control where 0% means no effect; nearly all actives have a fitted effect of over 60% in size
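HEK293T cells expressing luciferase-tagged ELG1 were treated with compound or DMSO for 16 hr at 37°C. Luciferase activity was then read after 30 min with ONE-Glo at room temperature; rising signal flags genetic stress.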
SMN2 splice up: enhancers of SMN2 splice variant expression; AID 1458; HEK293 SMN2-luciferase splicing reporter, luminescence, 30-36 h; 2.8% of 210,000 active; Potency, µM (series often up to 46.1 µM), inactives show at the top dose activity change, positive = activation, actives largely listed as activators; note: % of control where 0% means no effect; nearly all actives have a fitted effect of over 55% in size
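qHTS luciferase splicing reporter: luminescence rises when SMN2 exon 7 is included in transfected HEK293 cells. Compound exposure lasted 30-36 h at 37C, with 4.5 mM final sodium butyrate as control, followed by a ONE-Glo read.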
ELG1 DNA repair: ELG1-dependent DNA repair inhibition | HEK293T ELG1-luciferase reporter, luminescence, 16 h; DNA damage induced by 5-fluorouridine | Potency, µM (titrated, usually from 46.1 µM), without a hit: top-dose activity change, negative = inhibition, most hits filed as inhibitors | 2.3% of 330,000 active | AID 504467; note: % is set by controls: 0 for no effect and ±100 for the full control effect; nearly all actives have a fitted effect of over 55% in size
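Cells (2,000 per well) received 5-fluorouridine plus test compound or DMSO and were incubated 16 hr at 37 °C, 5% CO2. Luciferase activity was read by luminescence 30 min after ONE-Glo addition; signal suppression marked inhibition of damage-induced ELG1 function.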
FLuc modulator: counter-screen for miR-21 project: firefly luciferase inhibitors or activators | 6.9% of 360,000 active | purified FLuc, Km substrates, luminescence inhibition | AID 588342 | P08659 | Potency, µM (highest dose often 57.5 µM), inactives show top-dose activity change, negative = inhibition, usual class: inhibitors;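 note: plate controls were vehicle for no effect and reference inhibitor for full effect; nearly all actives have a fitted effect of over 55% in size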
Target sequence (P08659 whole entry, looked up): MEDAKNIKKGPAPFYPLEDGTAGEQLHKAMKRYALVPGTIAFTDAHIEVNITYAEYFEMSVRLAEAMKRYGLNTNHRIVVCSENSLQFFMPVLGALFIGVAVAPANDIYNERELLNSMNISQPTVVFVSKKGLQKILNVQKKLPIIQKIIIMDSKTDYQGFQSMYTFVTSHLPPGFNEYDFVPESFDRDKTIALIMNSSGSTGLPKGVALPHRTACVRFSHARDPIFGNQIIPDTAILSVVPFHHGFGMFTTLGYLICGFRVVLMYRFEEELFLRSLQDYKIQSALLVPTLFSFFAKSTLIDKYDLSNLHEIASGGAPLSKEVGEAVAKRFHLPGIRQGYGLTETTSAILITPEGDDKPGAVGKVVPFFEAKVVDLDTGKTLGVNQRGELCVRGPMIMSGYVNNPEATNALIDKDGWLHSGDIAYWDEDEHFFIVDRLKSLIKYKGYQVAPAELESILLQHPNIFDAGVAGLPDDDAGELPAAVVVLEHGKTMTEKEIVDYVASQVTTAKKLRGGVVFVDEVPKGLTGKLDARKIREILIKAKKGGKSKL
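Purified P. pyralis luciferase (10nM final) with 10uM D-luciferin and 10uM ATP (Km levels) in 50mM Tris acetate pH 7.5, 10mM Mg acetate, 0.01% Tween-20, 0.05% BSA; qHTS 6-point titration, ~60 µM downward; luminescence read.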
NPC1 prom act: NPC1 promoter activation; Potency, µM (top dose mostly 9.22 µM), for the others: at the top dose activation, usual class: activators; Huh7 NPC1 promoter luciferase reporter, 24 h; 2.4% of 320,000 active; AID 485313; note: % of control where 0% means no effect; nearly all actives have a fitted effect of over 60% in size
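Huh7 cells stably carrying NPC1 promoter–luciferase, plated in Opti-MEM with 10% FBS for 2 h, were exposed to compound in DMSO for 24 h at 37 °C; luciferase reagent was added for 10 min and luminescence read.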
Active calls of the source: *; ? = inconclusive; . = no result given; [ ] = dose if it differs, or a comment. Calls come from the whole dose curve; as a rule, active = well fitted curve in the direction sought with a large enough effect; inconclusive = small, poorly fitted or top-dose-only effect, or another doubt; inactive = no such curve, though single readings can be large; an effect the other way counts as inactive or inconclusive. Potency is the fitted concentration of half-maximal effect.

SMILES	Rab9 promoter act	ELG1 genotox	SMN2 splice up	ELG1 DNA repair	FLuc modulator	NPC1 prom act
CC1Cc2ccccc2N1C(=O)CSc1nnc(-c2ccccc2Cl)o1 (centres undefined)	.	.	.	.	-14.9%	.
CCOC(=O)c1c(Nc2cccc(O)c2)nnc(-c2ccccc2)c1-c1ccccc1	.	.	-10.4%	.	?	.
Cn1c(=O)c(C(=O)Nc2cnccn2)c(O)c2ccccc21	?	16.3%	12.6µM*	?	2.2%	13.2%
Nc1ccc(N=Nc2ccccc2)c(N)c1	.	.	28.2µM*	.	.	.
CN(C)S(=O)(=O)c1cccc(N=C2NN=C(c3ccccc3)CS2)c1	8.2%	-0.9%	-57.7%	?	?	-0.8%
COCCN1Cc2c(sc(C)c2C)N(C(=O)c2ccccc2)C1	14.9%	4.7%	14.7%	?	19µM*	?
c1ccc(C2=Nn3c(nnc3-c3cc(-c4ccccc4)n[nH]3)SC2)cc1	4.0%	?	?	?	.	8.1%
O=C(COC(=O)CC(c1ccccc1)c1ccccc1)NCc1ccc(Cl)cc1	-7.4%	1.2%	-1.3%	16.4µM*	-2.3%	-0.3%
CCOc1ccc(-c2ccc(SCC(=O)NC3CCCCC3)nn2)cc1	1.58µM*	?	.	?	0.379µM*	2µM*
COC(=O)c1c(C)[nH]c(C(C)=O)c1C	-0.6%	0.0%	-24.0%	8.5%	7.9%	-1.0%
CCCCN1CC(=O)N2[C@H]3c4cc(C)ccc4OC[C@@H]3[C@H](C(=O)OCC)[C@]2(C)C1=O	-2.1%	1.4%	.	0.3%	4.2%	1.4%
O=C(NCC1CCCCC1)c1ccc(Br)o1	6.8%	0.5%	.	5.0%	-15.1%	0.3%
CN(C)c1cccc(C(=O)Nc2cccc(F)c2)c1	2.82µM*	?	14.1µM*	?	19µM*	2.24µM*
COc1cc(NC(=O)NCCc2c(C)nn(C)c2C)cc(OC)c1OC	.	.	.	.	-7.8%	.
Cc1nn(-c2ccccc2)c(Cl)c1/C=N/NC(=O)c1cccnc1	1.1%	9.3%	?	?	13.5µM*	-0.4%
Cc1ccc(-c2nnc(Nc3ccccc3)c3ccccc23)cc1S(=O)(=O)NCC1CCCO1 (centres undefined)	3.1%	-6.8%	16.3%	20.6µM*	?	-4.6%
COc1ccc(-c2cc(C(=O)Nc3cc(C)nn3-c3ccccc3)no2)cc1	-4.7%	2.4%	14.6%	22.8%	13.5µM*	-5.1%
O=C(NC(=S)Nc1ccc(N2CCOCC2)cc1)c1ccc2c(c1)OCCO2	4.0%	-1.0%	-61.0%	?	?	14.0%
S=c1[nH]nc(Cn2cnc3ccccc32)n1-c1ccccc1Cl	2.4%	-4.3%	.	12.8%	-2.6%	3.9%
COC(=O)c1ccc(NC(=O)C(C)Sc2nc(=O)cc(N)n2CCc2ccccc2)cc1 (centres undefined)	.	.	4.0%	.	-9.1%	.
CCc1nn2c(=O)cc(COC(=O)COc3ccc(OC)cc3)nc2s1	.	.	.	.	-4.8%	.
COc1ccc(/C(C)=N/N2CCCCC2)c(O)c1	18.4%	6.8%	.	10.0%	9.53µM*	5.1%
CC(=O)n1cc([C@@H]2C=C(C(=O)NCc3ccccc3)O[C@H](OCc3ccc(CO)cc3)C2)c2ccccc21	-1.6%	-6.1%	.	?	0.8%	-2.7%
C=CCn1cnc2c(c1=O)c1nc3ccccc3nc1n2-c1ccccc1	6.0%	-2.3%	-10.4%	-5.7%	-0.6%	0.9%
C=CCc1cc(/C=C/c2nc(O)c([N+](=O)[O-])c(=O)[nH]2)cc(OC)c1O	-2.6%	-1.2%	9.5%	3.8%	16.9µM*	-2.3%
c1ccc(-c2nc3cc4ccccc4cc3[nH]2)nc1	0.631µM*	0.231µM*	0.447µM*	?	0.107µM*	0.631µM*
